Test results published in PubChem BioAssay (NCI).
About 83,000 compounds went through this panel and 20% of them were active in at least one assay; those are over-represented in the sample as a whole.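 The test compound was applied at a single concentration to cells in 96-well plates for 48 hours, and percent growth was recorded.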 Values without a mark were called inactive. Calls of active or inactive are those of the source. The calls were made as follows: active = growth percent below 10; inactive = the rest.

test system: A549/ATCC NSCLC; experiment: NCI-60 one-dose screen, 48 h (100 = growth as untreated, 0 = no growth, -100 = all killed); conditions: 10 µM unless noted

| Structure (SMILES) | growth |
| --- | --- |
| COc1cc(/C=C\c2cc(OC)c(OC)c(OC)c2)cc(N/C=C\C(=O)c2cc(OC)c(OC)c(OC)c2)c1OC | 40% |
| N#C[S-].[Au+].c1ccc(CN2[CH-]N(Cc3ccccc3)C(c3ccccc3)=C2c2ccccc2)cc1 | 12.8% |
| O=[N+]([O-])c1ccc(OP(=O)(CCl)N(CCCl)CCCl)cc1 (stereo not drawn) | 102% |
| O=C1CC2(CC3(Cl)C(Cl)=C(Cl)C2(Cl)C3(Cl)Cl)C(=O)O1 (stereo not drawn) | 105% |
| COc1cc2c(cc1OCCCCCn1c(-c3ccco3)nc3ccccc31)N=C[C@@H]1CCCN1C2=O | 9.67% (active) |
| O=C(O)c1ccc([S-])cc1.[Au+].c1ccc(CN2[CH-]N(Cc3ccccc3)C(c3ccccc3)=C2c2ccccc2)cc1 | 3.5% (active) |
| N#C[Se]Cc1cc(-c2ccccc2)n(-c2ccc(S(N)(=O)=O)cc2)n1 | -33.1% (active) |
| COc1cc2c(cc1OCCCCn1c(-c3cccs3)nc3ccccc31)N=C[C@@H]1CCCN1C2=O | -7.19% (active) |
| COc1ccc(/C=C\c2cc(OC)c(OC)c(OC)c2)cc1OCC(=O)Nc1nc2ccc(F)cc2s1 | 31% |
| O=C(Nc1ccc([N+](=O)[O-])cc1)C(Cl)(Cl)Cl | 94% |
| C[CH2][Sn]([Cl])([Cl])[CH2]C.Oc1ccccc1C=NCCN=Cc1ccccc1O | 96% |
| C[N+]12CN3CN(CN(C3)C1)C2 | 98.8% |
| C[C@]12CC[C@@H]3c4ccc(Oc5nc(N6CC6)nc(N6CC6)n5)cc4CC[C@H]3[C@@H]1CCC2=O | 24.9% |
